Usually AC50 stands for the concentration giving half of the maximal activity seen.

Conditions in all cases: mRNA level, 48 h; actives raise or lower the signal
Read-out in assay [1]: DNA damage-inducible transcript 3 (DDIT3), DDIT3 (gene 1649)
Briefly: LTEA_HepaRG_DDIT3: Life Technologies and Expression Analysis (LTEA) Assay for DNA damage-inducible transcript 3 (DDIT3) using HepaRG (AID 2283488). Summed up: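 HepaRG cells, 48 h after plating, exposed 48 h in serum-free induction medium to 8 half-log concentrations up to 100 uM in 0.5% DMSO, in duplicate. DDIT3 mRNA measured by TaqMan qRT-PCR, normalized to ACTB, GAPDH and POLR2A. Fitted bidirectionally against DMSO.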

Read-out in assay [2]: Pro-epidermal growth factor (Homo sapiens) (UniProt P01133)
Description: LTEA_HepaRG_EGF: Life Technologies and Expression Analysis (LTEA) Assay for Epidermal growth factor (EGF) using HepaRG (AID 2283489). In short, it runs like this:
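HepaRG, 48 h dosing, 100 uM top, half-log x8, 0.5% DMSO. Readout: TaqMan qRT-PCR (Fluidigm array), housekeeping-normalized. Gain or loss of signal fit vs DMSO.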

Read-out in assay [3]: Early growth response protein 1 (EGR1) transcription factor, EGR1 (gene 1958)
Briefly: LTEA_HepaRG_EGR1: Life Technologies and Expression Analysis (LTEA) Assay for Early growth response protein 1 (EGR1) transcription factor using HepaRG (AID 2283490). In short, it runs like this: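 Read-out is EGR1 mRNA level by qRT-PCR, normalized to three housekeeping genes and analysed for gain or loss of signal against 0.5% DMSO. Source cells: human HepaRG, treated 48 h at up to 100 uM in half-log dilutions.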

Read-out in assay [4]: Ezrin (EZR), EZR (gene 7430)
Briefly: LTEA_HepaRG_EZR: Life Technologies and Expression Analysis (LTEA) Assay for Ezrin (EZR) using HepaRG (AID 2283491). In short, it runs like this:
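EZR transcript levels came from Fluidigm qRT-PCR and were normalized to three housekeeping genes after 48 h chemical exposure of HepaRG cells. Dosing used an 8-point half-log series with a 100 uM top concentration in 0.5% DMSO, tested in duplicate; both directions were fitted versus vehicle.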

Read-out in assay [5]: Cytochrome P450 3A7 (Homo sapiens) (UniProt P24462)
Briefly: LTEA_HepaRG_CYP3A7: Life Technologies and Expression Analysis (LTEA) Assay for CYP3A7 using HepaRG (AID 2283492). Summed up:
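Human HepaRG liver cells, 48 h post-plating, switched to serum-free induction medium and exposed in duplicate for 48 h. Dosing: 100 uM top, half-log dilutions, 8 points, 0.5% DMSO vehicle. Read-out: CYP3A7 mRNA, gain or loss fitted against DMSO baseline.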

Read-out in another assay: CYP3A5 (gene 1577)
Description: LTEA_HepaRG_CYP3A5: Life Technologies and Expression Analysis (LTEA) Assay for CYP3A5 using HepaRG (AID 2283493). Summed up:
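HepaRG cells, plated 48 h then in serum-free induction medium, dosed in duplicate for 48 h with eight half-log concentrations up to 100 uM in 0.5% DMSO. Gene mRNA by Fluidigm TaqMan qRT-PCR, normalized to ACTB, GAPDH, POLR2A.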

Read-out in assay [6]: Fatty Acid-Binding Protein 1 (FABP1), FABP1 (gene 2168)
Description: LTEA_HepaRG_FABP1: Life Technologies and Expression Analysis (LTEA) Assay for Fatty Acid-Binding Protein 1 (FABP1) using HepaRG (AID 2283494). Summed up: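 HepaRG, 48 h post-plating switched to serum-free induction medium, then dosed 48 h (duplicate, 8 pts, ≤100 uM, 0.5% DMSO). RNA → Fluidigm TaqMan qRT-PCR, FABP1 normed to ACTB/GAPDH/POLR2A. Bidirectional curve fit vs DMSO.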

Read-out in assay [7]: Cytochrome P450 4A22 (Homo sapiens) (UniProt Q5TCH4)
Briefly: LTEA_HepaRG_CYP4A22: Life Technologies and Expression Analysis (LTEA) Assay for Cytochrome P450 4A22 (CYP4A22) using HepaRG (AID 2283495). Summed up:
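Readout is CYP4A22 transcript induction or loss, quantified by qRT-PCR and normalized to ACTB, GAPDH and POLR2A. Human HepaRG cells receive test chemicals for 48 h at eight half-log concentrations from 100 uM in 0.5% DMSO.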

Read-out in assay [8]: Cytochrome P450 7A1 (Homo sapiens) (UniProt P22680)
Briefly: LTEA_HepaRG_CYP7A1: Life Technologies and Expression Analysis (LTEA) Assay for Cytochrome P450 7A1 (CYP7A1) using HepaRG (AID 2283496). In short, it runs like this: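 HepaRG cells plated 48 h, then switched to serum-free induction medium and exposed in duplicate for 48 h to 8-point half-log series from 100 uM in 0.5% DMSO. CYP7A1 mRNA by qRT-PCR (TaqMan), normalized to ACTB/GAPDH/POLR2A; bidirectional fit versus DMSO.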

Read-out in assay [9]: Glutathione S-Transferase (GSTA2), GSTA2 (gene 2939)
Description: LTEA_HepaRG_GSTA2: Life Technologies and Expression Analysis (LTEA) Assay for Glutathione S-Transferase (GSTA2) using HepaRG (AID 2283497). Summed up: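 HepaRG, 48 h dosing, 8-pt half-log CRC from 100 uM, 0.5% DMSO vehicle, n=2; RNA → Fluidigm TaqMan qRT-PCR; GSTA2 vs ACTB/GAPDH/POLR2A; gain/loss fit vs DMSO.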

Where a structure was tested more than once in an assay, its records may differ in their call. Calls of active or inactive are those of the source. How the source made its calls: active means hit-call score of the fitted dose curve at least 0.9, where 1 is the maximum; inactive means score below 0.9.

Cytochrome P450 3A7 (Homo sapiens), sequence (P24462 whole entry, looked up): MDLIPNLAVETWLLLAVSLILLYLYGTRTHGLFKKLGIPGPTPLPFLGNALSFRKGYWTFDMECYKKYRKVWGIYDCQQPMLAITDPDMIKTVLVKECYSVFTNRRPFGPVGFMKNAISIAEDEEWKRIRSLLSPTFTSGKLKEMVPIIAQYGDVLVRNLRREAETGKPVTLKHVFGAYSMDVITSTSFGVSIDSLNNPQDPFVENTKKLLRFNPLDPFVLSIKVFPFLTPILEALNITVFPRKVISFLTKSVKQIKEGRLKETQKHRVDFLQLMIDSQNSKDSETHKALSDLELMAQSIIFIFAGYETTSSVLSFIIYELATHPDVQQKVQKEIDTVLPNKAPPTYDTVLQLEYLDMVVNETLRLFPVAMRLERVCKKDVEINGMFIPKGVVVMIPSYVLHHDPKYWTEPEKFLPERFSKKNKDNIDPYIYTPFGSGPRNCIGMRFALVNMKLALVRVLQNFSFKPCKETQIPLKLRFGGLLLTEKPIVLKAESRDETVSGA

`CCOc1cc(Oc2ccc(C(F)(F)F)cc2Cl)ccc1[N+](=O)[O-]`: the AC50 in assay [1] is 78 µM (active); in assay [2], 10.5 µM (active); in [5] it was 75.8 µM (active); in assay [6], 30.4 µM (active); in assay [7] it was 39.1 µM (active); in [8], 34.8 µM (active). Besides, the half-maximal activity concentration (AC50) in assay [9] was 39.9 µM (active). For the same compound, the outcome (in [3]; in assay [4]; in the assay with CYP3A5 (gene 1577)) was inactive.
For `CCCCOC(=O)c1ccccc1C(=O)OCCCC`, the compound was classed as inactive (in assay [1]; in [2]; in assay [3]; in [4]; in [5]; with CYP3A5 (gene 1577)). Moreover, the call in [6], in assay [7], in assay [8] and in assay [9] was inactive.
For `CCCC1COC(Cn2cncn2)(c2ccc(Cl)cc2Cl)O1` (configuration not stated), the AC50 is 30.7 µM (active) in [1]; 29.5 µM (active) in [5]; 36.3 µM (active) in assay [6]; 31.7 µM (active) in assay [7]; 60.9 µM (active) in assay [8]; 37 µM (active) in assay [9]. Moreover, the outcome (in assay [2]; in [3]; in assay [4]; with CYP3A5 (gene 1577)) was inactive.
Regarding `CCOC(=O)C(Cl)Cc1cc(-n2nc(C)n(C(F)F)c2=O)c(F)cc1Cl` (configuration not stated), the compound was classed as inactive (in [1]; in assay [2]; in assay [3]; in assay [4]; in the assay with CYP3A5 (gene 1577); in assay [6]). Further, the outcome in [7], in assay [8] and in [9] was inactive. Besides, the concentration at half-maximal activity (AC50) in [5] is 34.3 µM (active).
For the compound `CC1=C(C(=O)Nc2ccccc2)SCCO1`, the compound was classed as inactive (in assay [1]; in [2]; in assay [3]; in assay [4]; in assay [5]; with CYP3A5 (gene 1577)). Also, the compound was called inactive in assay [7] and in [9]. Also, the AC50 in [6] is 50 µM (active); in assay [8] it was 35.7 µM (active).
Take `CCCCC(CC)COC(=O)c1ccccc1C(=O)OCC(CC)CCCC` (configuration not stated): the compound was called inactive (in assay [1]; in assay [2]; in [3]; in assay [4]; in assay [5]; with CYP3A5 (gene 1577)). Also, the compound was classed as inactive in assay [6], in assay [7], in assay [8] and in assay [9].
Take `CCNc1nc(Cl)nc(NCC)n1`: the compound was classed as inactive (in assay [1]; in assay [2]; in [3]; in assay [4]; in assay [5]; with CYP3A5 (gene 1577)). Besides, the call in [6], in assay [7], in [8] and in [9] was inactive.
For the compound `CC(C)C1(C)N=C(c2nc3ccccc3cc2C(=O)O)NC1=O` (configuration not stated), the result (in [1]; in assay [2]; in [3]; in assay [4]; in assay [5]; in the assay with CYP3A5 (gene 1577)) was inactive. Moreover, the call in [6], in [7], in assay [8] and in assay [9] was inactive.
With `O=C(O)c1nc(Cl)ccc1Cl`, the compound was classed as inactive (in assay [1]; in assay [2]; in [3]; in assay [4]; in [5]; with CYP3A5 (gene 1577)). Moreover, the outcome in assay [6], in assay [7], in assay [8] and in [9] was inactive. In addition, the figures for the concentration at half-maximal activity (AC50) in assay [6] and in assay [9] were 33.4 µM (active) and 50 µM (active), respectively.
As to `CC(Oc1ccc(Cl)cc1Cl)C(=O)O` (configuration not stated), the compound was classed as inactive (in assay [1]; in [2]; in assay [3]; in assay [4]; in assay [5]; with CYP3A5 (gene 1577)). Further, the outcome in assay [7], in assay [8] and in [9] was inactive. Moreover, the AC50 in assay [6] is 50 µM (active).
As to `O=C(Nc1ccccc1)Nc1ccnc(Cl)c1`, the outcome in [1], in assay [2] and in [5] was inactive. The half-maximal activity concentration (AC50) in [3] is 84.6 µM (active); in assay [4], 79.5 µM (active); with CYP3A5 (gene 1577), 49.1 µM (active); in assay [6], 71.3 µM (active); in [7], 28.4 µM (active); in [8], 81.3 µM (active). In addition, the AC50 in assay [9] is 24.9 µM (active).
As for `CCc1nn(C)c(C(=O)NCc2ccc(C(C)(C)C)cc2)c1Cl`, the concentration at half-maximal activity (AC50) was 0.738 µM (active) in assay [1]; 50 µM (active) in [2]; 50 µM (active) in [3]; 0.35 µM (active) in [5]; 88.9 µM (active) with CYP3A5 (gene 1577); 5 µM (active) in [6]. Also, the values for the AC50 in [7], in assay [8] and in assay [9] were 0.677 µM (active), 11.9 µM (active) and 11.9 µM (active), respectively. The result in assay [4] was inactive.
For `CNC(=O)ON=CC(C)(C)SC`, the call (in assay [1]; in assay [2]; in assay [3]; in [4]; in [5]; with CYP3A5 (gene 1577)) was inactive. For the same compound, the compound was classed as inactive in assay [6], in assay [7], in assay [8] and in assay [9].

Values taken from PubChem BioAssay (EPA / NIEHS).
